# Screening data as filed in PubChem.
# DT40 TDP1 no CPT: qHTS for Inhibitors of human tyrosyl-DNA phosphodiesterase 1 (TDP1): qHTS in cells in absence of CPT | DT40 Tdp1-/- hTDP1 cells, no CPT, ATP luminescence, 48 h | Potency, µM (series often up to 46.2 µM), hits mostly inhibitors | actives 15% (n = 420,000) | AID 686978, 2013; also: nearly all actives have a fitted effect of over 55% in size
#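 Cells were dispensed at 400 per well, compounds added by pin tool, plates incubated ≥48 hr at 37 °C, then CellTiter-Glo added for 30 min at room temperature before luminescence reading. Line: DT40 Tdp1-/- complemented with hTDP1; camptothecin omitted.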
# TGFb inhibitor: blocks TGF-b signaling. HepG2 CAGA-GFP TGF-b/SMAD3 reporter, GFP fluorescence, 18 h; TGF-beta stimulated, 500 pg/mL final. Potency, µM (doses to about 46.1 µM), usual class: inhibitors. actives 1.2% (n = 410,000); also: nearly all actives have a fitted effect of over 65% in size
#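 First, reporter cells (HEPG2 CAGA-GFP) rested 2 h at 37 degrees C. Next, compounds were pinned in and TGF-beta added to 500 pg/mL final. After 18 h, GFP was imaged per cell and summed per well.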
# TDP1 inh: blocks human tyrosyl-DNA phosphodiesterase 1; Q9NUW8; recombinant TDP1, AlphaScreen DNA substrate cleavage; Potency, µM (titrated, usually from 130 µM), most hits filed as inhibitors; actives 0.28% (n = 350,000); also: nearly all actives have a fitted effect of over 40% in size
# Target sequence (Q9NUW8 whole entry, looked up): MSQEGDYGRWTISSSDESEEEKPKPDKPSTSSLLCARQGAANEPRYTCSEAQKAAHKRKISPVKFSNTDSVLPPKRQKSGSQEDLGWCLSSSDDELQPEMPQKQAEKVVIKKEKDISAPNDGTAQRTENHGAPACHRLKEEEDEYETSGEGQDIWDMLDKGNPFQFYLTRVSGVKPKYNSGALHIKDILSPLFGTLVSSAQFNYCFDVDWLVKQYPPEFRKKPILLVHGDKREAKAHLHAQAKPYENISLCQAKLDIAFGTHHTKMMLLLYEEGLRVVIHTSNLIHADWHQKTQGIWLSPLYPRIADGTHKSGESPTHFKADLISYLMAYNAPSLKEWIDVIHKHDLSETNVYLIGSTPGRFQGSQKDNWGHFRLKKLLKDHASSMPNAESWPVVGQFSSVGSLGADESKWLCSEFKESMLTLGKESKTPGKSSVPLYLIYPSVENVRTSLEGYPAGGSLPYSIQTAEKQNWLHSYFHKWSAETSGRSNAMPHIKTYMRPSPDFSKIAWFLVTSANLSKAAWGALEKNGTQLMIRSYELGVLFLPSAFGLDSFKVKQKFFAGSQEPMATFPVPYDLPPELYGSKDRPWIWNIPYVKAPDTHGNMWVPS
#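 Recombinant E. coli-expressed Tdp1 (1 nM) preincubated with compound 15 min at RT, then 5'-biotin/3'-phosphotyrosine-FITC DNA substrate (15 nM) added for 5 min. AlphaScreen beads (10 ug/ml) added, 10 min RT; tyrosine-FITC cleavage read as signal loss.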
# HepG2 viability: counter-screen for TGF-b inhibitors: cytotoxicity in HepG2 cells; actives 0.76% (n = 410,000); HepG2 CAGA-GFP viability, ATP luminescence, 18 h; Potency, µM (series often up to 46.1 µM), hits mostly cytotoxic
#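 HepG2 CAGA-GFP cells (1000/well, DMEM with 1% FBS) received compound, then TGF-beta at 500 pg/mL final, and were incubated 18 hours at 37 degrees C. Viability was read by CellTiter-Glo luminescence. Media-only wells were set as complete cell-killing and DMSO as no toxicity.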
# IL1B secr inh: inhibitors of inflammasome signaling (IL-1 beta secretion); THP-1 LPS/ATP IL-1B secretion, AlphaLISA, 16 h; active compounds read low; activity change, % at 57.5 µM; actives 4.7% (n = 360,000); in the data active = activity change below about -50%; inconclusive = mostly about -30% to -49%
#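 Secreted IL-1B measured by AlphaLISA bead assay after 16 h compound exposure of THP-1 cells; compounds (final up to 57.5 uM) added 1 h before LPS (250 ng/mL) and ATP (1.25 mM) stimulation; lower signal means less secretion.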
# DT40 TDP1 CPT: DT40-hTDP1 cell growth loss with CPT; chicken DT40 Tdp1-/-;hTDP1 cells + 20 nM CPT, ATP luminescence, 48 h; actives 12% (n = 420,000); AID 686979; Potency, µM (doses to about 46.2 µM), most hits filed as inhibitors; also: nearly all actives have a fitted effect of over 55% in size
#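 Cell growth measured by CellTiter-Glo luminescence after a minimum 48 h, 37 C compound exposure with 20 nM CPT in Tdp1-knockout DT40 cells stably expressing hTDP1, seeded 400/well; qHTS titration format.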
# Numbers stand for hits; 0 = inactive; ? = inconclusive; - = no result given; [ ] = remark or other dose. The list is not random: actives were taken first. Their share in the collection is about 18%. Unless noted, calls follow the shape of the dose curve; as a rule, active = well fitted curve in the direction sought with a large enough effect; inconclusive = small, poorly fitted or top-dose-only effect, or another doubt; inactive = no such curve, though single readings can be large; an effect the other way counts as inactive or inconclusive.
SMILES,DT40 TDP1 no CPT,TGFb inhibitor,TDP1 inh,HepG2 viability,IL1B secr inh,DT40 TDP1 CPT
Cc1cn2c(=O)cc(COC(=O)c3ccc(NC(=O)c4ccccc4C)cc3)nc2s1,0,0,0,0,-,0
Cc1ccc(NC(=S)NC(=O)C2CCC2)cc1C,0,0,0,0,0,?
Cc1ccccc1C(=O)N(Cc1nc(-c2ccc(Cl)cc2)no1)C(C)C,21µM,?,0,0,-,15µM
C=C(C)Cn1c(N2CCCC2)nc2c1c(=O)n(C)c(=O)n2C,?,0,0,0,0,?
CC1CCN(S(=O)(=O)c2ccc3c(c2)N(CC(=O)NC(C)C)C(=O)CS3)CC1,0,0,0,0,-,0
CCC(C)NC(=O)CCc1c(C)nc2c(c(C)nn2-c2ccccc2)c1C (configuration not stated),23µM,0,-,0,0,10µM
O=C(c1ccccc1)c1c[nH]c(C(=O)C(Cl)(Cl)Cl)c1,?,0,0,0,0,?
Cc1cc(C(=S)N2CCOCC2)c(C)n1-c1ccc(F)cc1,0,0,0,0,0,0
CCOc1ccc(S(=O)(=O)N2CCCCC2)cc1NC(=O)CC1OC(=O)c2ccccc21 (configuration not stated),0,0,-,0,0,0
CCc1ccc(NS(=O)(=O)c2ccc(OC)c(C)c2)cc1,23µM,?,0,0,0,?
COc1ccc(-c2nc(Cn3c(SCc4ccc(C)cc4)nc4cccnc43)c(C)o2)cc1OC,?,10µM,0,0,-,5.17µM
O=C1N[C@@H](Cc2ccccc2)COC(=O)[C@H](Cc2ccc(F)cc2)CC/C=C/C[C@H]1CC(=O)N(CCO)Cc1ccccc1,?,?,0,0,?,?
COc1cccc(C#CC2=CC(=O)CC(C)(C)C2)c1,2.9µM,?,-,0,-,5.8µM
CCOc1ccc(NC(=O)Cn2c(=O)oc3cc(S(=O)(=O)NC4CCCC4)ccc32)cc1,12µM,0,0,0,-,15µM
COc1ccc(-c2cc(NC=O)c3ncc(-c4cccc(C(=O)NCCN(C)C)c4)n3c2)cn1,?,0,-,0,0,?
Cn1c(N)c(C(=O)COC(=O)c2cc(-c3ccco3)nc3ccccc23)c(=O)n(C)c1=O,16.4µM,0,0,0,0,20.6µM
COc1ccc(OC)c(Nc2nc(NCCCN(C)C)nc(N)c2[N+](=O)[O-])c1,4.61µM,?,0,15.8µM,-98.7,4.61µM
COc1cccc(/C=C/c2nc3ccccc3c(=O)n2-c2ccc(C)c(C)c2)c1OC,8.2µM,?,0,0,-,10µM
Cc1cccn2c(=O)c3cc(S(=O)(=O)c4ccc(F)cc4)c(=N)n(Cc4ccco4)c3nc12,?,0,0,0,-80,?
Cc1cc(Br)ccc1NC(=O)CNC(=O)CSc1n[nH]c(N)n1,0,0,0,0,0,0
Cc1ccc2nc(-c3ccc(Cl)cc3)c(CC3CCCCC3)n2c1,?,0,-,0,0,?
CCN(C(=O)CSc1nnc(-c2ccc(Cl)cc2)o1)c1ccccc1,20.6µM,0,0,0,-,?
Cc1cccc(N2CCN(C(=O)CCC(=O)N3CC(C)Oc4ccccc43)CC2)c1C (configuration not stated),13µM,0,-,0,0,16.4µM
COc1ccccc1NS(=O)(=O)c1cc(NC(=O)CNC(=O)c2cc(C)cc(C)c2)ccc1C,?,?,0,0,0,?
COc1ccc(C(=O)/C=C2/C(=O)Nc3ccccc32)cc1,4.1µM,?,-,14µM,?,9.2µM
Cc1nc(SCC(=O)Nc2ccc(C)c(Cl)c2)cc(-c2ccccc2)n1,?,10µM,0,0,-,23µM
Cc1ccc(NC(=O)COC(=O)CSC(=S)N2CCOCC2)cc1C,0,0,0,0,0,0
